# Screening results: PubChem BioAssay, National Center for Advancing Translational Sciences (NCATS)
# An excerpt weighted towards active compounds, which were near 2.4% of everything screened.
# D2 ag-1 – agonists of human D2 dopamine receptor; P14416; HEK293 T-REx D2 cells, calcium flux agonist mode; activation, % at 2 µM; 0.53% of 340,000 active;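 active = activation over 3 SD above normal in the single-dose calcium agonist read, cut at about 30% in these data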; also: 0% is about no effect
# Target sequence (P14416 whole entry, looked up): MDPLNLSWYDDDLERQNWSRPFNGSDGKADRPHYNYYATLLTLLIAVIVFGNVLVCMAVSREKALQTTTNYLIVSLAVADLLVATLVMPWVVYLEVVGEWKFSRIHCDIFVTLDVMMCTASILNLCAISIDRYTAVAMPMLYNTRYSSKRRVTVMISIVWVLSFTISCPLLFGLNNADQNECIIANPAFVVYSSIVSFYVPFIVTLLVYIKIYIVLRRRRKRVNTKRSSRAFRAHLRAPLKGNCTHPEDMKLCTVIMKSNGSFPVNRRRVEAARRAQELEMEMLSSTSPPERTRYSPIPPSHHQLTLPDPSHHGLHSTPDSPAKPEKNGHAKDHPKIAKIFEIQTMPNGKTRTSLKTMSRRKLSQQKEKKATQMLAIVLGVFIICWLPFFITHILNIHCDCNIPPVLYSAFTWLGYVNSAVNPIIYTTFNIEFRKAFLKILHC
#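 In this primary screen, compounds producing a positive calcium signal within 180 s of addition to tetracycline-induced, force-coupled HEK293 Trex D2 cells are flagged; cells are dye-loaded with a no-wash calcium kit beforehand.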
# D2 PAM-1 – positive allosteric modulators of human D2 dopamine receptor; P14416; 0.23% of 360,000 active; DiscoveRx D2 beta-arrestin cells, luminescence, 90 min; 100% = 57 uM dopamine signal; potentiation, % (test concentration not listed); in the data active = potentiation above about 50%; inconclusive = mostly about 30% to 49%
#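 PathHunter beta-arrestin assay in DiscoveRx D2 cells. Compounds were added with an EC20 of dopamine (50 nM final) for 90 min at 37 deg C. Luminescence was read 1 h after detection reagent, with 57 uM dopamine as the EC100 control.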
# D2 ag-2 – agonists of human D2 dopamine receptor (beta-arrestin). 0.084% of 360,000 active. DiscoveRx PathHunter D2 beta-arrestin, luminescence, 90 min; 100% = 57 uM dopamine signal. activation, % (no concentration beside the values). AID 624465. P14416; in the data active = activation above about 40%; inconclusive = between about 15% and that limit
#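 Agonist mode: compounds alone added to overnight-plated D2 PathHunter cells for 90 min at 37 C, with 57 uM final dopamine (EC100) defining full response. Beta-arrestin recruitment detected by chemiluminescent reagent, read after 1 h at ambient temperature.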
# D2 PAM-2 – positive allosteric modulators of human D2 dopamine receptor; AID 485347; potentiation, % at 10 µM; 0.34% of 340,000 active; P14416; HEK293 T-REx D2, calcium flux, EC20 dopamine potentiation;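 active = potentiation over 3 SD above the plate norm, cut at about 30% in these data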; also: 0% is about no effect
#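 Primary screen. Calcium kinetics in induced HEK293 T-REx D2 cells: compound pre-addition 180 s, EC20 dopamine, 180 s more.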
# D2 antagonist – D2 dopamine receptor (human) antagonism. P14416. HEK293 TREx D2 cells, calcium flux, dopamine EC80. inhibition, % at 10 µM. 2% of 340,000 active; in the data active = inhibition above about 30%; inactive = below that, where a call was filed; also: 0% is about no effect
#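 Overnight-induced (tetracycline, 30 C) HEK293 T-REx cells carrying force-coupled D2 receive a no-wash calcium dye, then compound, then EC80 dopamine at 180 s; signals are read kinetically throughout.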
# Starred values were filed as active, the others as inactive; ? = inconclusive; . = no result given.
SMILES,D2 ag-1,D2 PAM-1,D2 ag-2,D2 PAM-2,D2 antagonist
Cc1ccccc1NC(=O)CC1SC(=Nc2ccc(O)cc2)NC1=O (stereo not drawn),3,-8,-2,-14,14
O=C(O)CN1C(c2ccccc2O)Nc2ccc(Br)cc2C1c1ccccc1 (stereo not drawn),0,-10,0,2,-5
Cc1cccc(C(=O)NC2CCN(CC(=O)NCc3ccccc3F)CC2)c1,1,-4,5,2,42*
C=CCN(c1ccccc1)S(=O)(=O)c1cccc(C(=O)NCC(c2ccc(OC)cc2)N2CCCCC2)c1 (stereo not drawn),1,-32,-5,-27,55*
CCC(=O)NNc1nc2c(F)cc(F)cc2s1,1,1,1,5,40*
CCN(CC)CCNC(=O)c1ccc(NC(=O)COc2ccc3c(c2)CCC3)cc1,1,-5,-7,2,32*
Cc1ccc(C)c(N2CCN(C(=O)C3CCN(S(=O)(=O)c4ccc5[nH]c(=O)oc5c4)CC3)CC2)c1,0,.,.,2,.
COc1cccc(NC(=O)CN(c2cccc(OC)c2)S(C)(=O)=O)c1,1,1,-4,-7,38*
O=C(N/N=C/c1ccsc1)c1ccccn1,0,-5,-5,-9,39*
CCOc1ccccc1NC(=O)CSc1nnnn1-c1ccc(C(=O)OC)cc1,-1,-7,-1,8,50*
c1ccc(CN2CCN(Cc3cn4cccnc4n3)CC2)cc1,1,-10,3,-10,9
Cc1cn2c(=O)cc(COc3ccc(NC(=O)c4ccccc4C)cc3)nc2s1,-1,.,.,6,.
CCOC(=O)N1CCN(S(=O)(=O)CCNC(=O)c2ccc(OC)cc2)CC1,0,2,-5,-8,34*
O=c1[nH]cnc2c1ncn2[C@@H]1C[C@@H](O)[C@H](CO)O1,1,0,-6,10,38*
Cc1sc2c(c1C)c(=O)n(-c1ccc(Cl)cc1)c(=O)n2CC(=O)c1ccccc1,-1,.,.,2,.
Cc1cccc(OCc2cc(=O)n3c(-c4ccccc4)csc3n2)c1C,0,.,.,-9,.
COc1cc(C2CC(=O)Nc3c2c(=O)n(C)c2ncnn32)cc(OC)c1OC (stereo not drawn),-1,.,.,5,.
COc1ccc(-c2noc(CCC(=O)NCCCN3CCN(c4ccc(F)cc4)CC3)n2)cc1,1,-4,-2,-20,95*
Cc1cccc(Cn2c(C(C)(C)C)cc3cccnc32)c1,0,-35,-5,-5,45*
O=C(CN1CCC(NC(=O)C2CC2)CC1)Nc1cccc(F)c1,0,-19,-3,-21,31*
COC(=O)c1sccc1NC(=O)Nc1ccc(Cl)c(Cl)c1,0,-15,5,-6,44*
CC1CN(Cc2csc(-c3ccc(Cl)cc3)n2)CC(C)O1 (stereo not drawn),-2,-16,-2,-23,37*
CN(C)Cc1c(O)ccc2occ(C(=O)c3ccccc3)c12,0,-8,2,54*,-25
CCCCN1C(=O)CN(C2CCCCCC2)C(=O)C1c1ccc(OCCC)c(OC)c1 (stereo not drawn),1,.,.,14,.
Cc1ccc(CCNS(=O)(=O)c2ccc3c(c2)C(C(C)C)C(=O)N3)cc1 (stereo not drawn),.,.,.,-11,.
SMILES,D2 ag-1,D2 PAM-1,D2 ag-2,D2 PAM-2,D2 antagonist
O=C1c2ccccc2-c2onc3ccc(NCc4ccco4)c1c23,30,112*,?,1,18
S=C(Nc1ccccc1Cl)NC1CCC(NC(=S)Nc2ccccc2Cl)CC1 (stereo not drawn),.,-23,2,5,.
Cn1c(=O)c2[nH]c(N3CCCCC3)nc2n(C)c1=O,0,7,-1,4,-7
CCN(CC)S(=O)(=O)c1ccc(C(O)=C(C#N)c2nc3ccccc3n2C)cc1,.,-5,0,.,.
CCOC(=O)c1oc2cccc(OC(C)=O)c2c1C,1,3,-6,-7,37*
Cc1ccc(NC(=O)Cn2c(=O)n(Cc3nc(C)no3)c(=O)c3cc4c(cc32)OCO4)cc1,-1,.,.,3,.
Cc1oc(-c2cccs2)nc1CN1CC[C@@](O)(c2ccccc2)[C@H]2CCCC[C@@H]21,0,-14,-1,-9,14
O=[N+]([O-])c1cccc(CN2CCN(c3cccc4[nH]ccc34)CC2)c1,5,-27,-8,-21,42*
O=c1c2ccccc2n2nnnc2n1-c1ccccc1,1,-8,-2,32*,13
Cc1cccc(N2CCN(S(=O)(=O)c3ccc4oc(=O)c5ncn(C)c5c4c3)CC2C)c1 (stereo not drawn),0,.,.,3,.
COc1ccc(C(CCN2CCN(c3ccccc3)CC2)c2c(O)cc(OC)cc2OC)cc1 (stereo not drawn),1,-26,0,-29,80*
O=C(Cn1ncn2c(cc3ccccc32)c1=O)NCc1ccc(F)cc1,0,.,.,0,.
Cc1ccccc1Cc1c(C)nc2nc(SCC(=O)NCCCN3CCCCC3)nn2c1C,1,-3,4,15,75*
Cc1ccc(S(=O)(=O)c2c(Nc3ccccc3)sc(C(=O)c3ccc4c(c3)OCO4)c2N)cc1,3,.,.,-2,.
O=C(COC(=O)c1ccc(O)cc1)Nc1ccccc1[N+](=O)[O-],2,-41,9,-3,38*
O=C(CSc1ccc(-c2cccc([N+](=O)[O-])c2)nn1)N1CCCCC1,1,-5,-3,-1,11
CCC(=O)N(C)C[C@H]1Oc2cc(-c3ccccc3F)ccc2S(=O)(=O)N([C@H](C)CO)C[C@H]1C,.,-1,-6,.,.
COc1cc(N2C(=O)c3ccccc3C2=O)c(Cl)cc1C(=O)OCC(=O)N(C)C,0,18,8,0,-3
O=C(CN1CCC(n2nnc3cc(F)ccc32)CC1)NNC(=O)c1ccccc1,0,-19,-3,16,9
Cc1cccc(NC(=S)N2CCCCC2)c1,1,-2,-5,19,-2
CCOC(=O)C1CCN(C(=O)CCc2nc3ccccc3[nH]2)CC1,0,-5,0,0,61*
Cc1sc(NC(=O)c2ccco2)c(CN2CCCCC2)c1C,0,-14,-3,-1,3
COc1cccc(C2CC(c3ccc(Cl)cc3)n3nc(N)nc3N2)c1 (stereo not drawn),0,-3,-3,4,57*
CCC(CC)NC(=O)CSc1ccc(S(=O)(=O)N2CCCCC2)cn1,-1,3,0,3,-3
CC(=O)N1CCc2c(sc3c2c(=O)n(CCc2ccccc2)c(=O)n3Cc2ccc(F)cc2)C1,0,.,.,6,.
O=C(Cc1ccc(F)cc1)NCCS(=O)(=O)N1CCN(c2ccccc2)CC1,10,-6,?,-6,46*
Cc1ccc(-c2nn(-c3cccc(F)c3)cc2CN(Cc2nccn2C)C(C)C)o1,-1,-18,-4,-15,3
COc1ccc(S(=O)(=O)Cc2ccc(C(=O)N3CCN(Cc4ccccc4)CC3)o2)cc1,3,-3,1,6,0
COc1ccc(CCNC(=S)NCCc2ccc(OC)c(OC)c2)cc1OC,-1,-5,-1,7,1
